In the assay the target is DAX1 (UniProt P51843). The assay can be described thus: DAX1 repression relief on CAT reporter, dose response, DAX1 inhibitor project, cell-based, CAT activity, absorbance, powder samples (AID 624301). Particulars: HEK293 Gal4-DAX1 CAT reporter, ELISA absorbance; CAT reporter with DAX1, at 100 µM (top of the series). On the technique in general: In an ELISA, binding on a coated surface is turned into a signal by an enzyme label.

The source made the active and inactive calls.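 Rule for the calls: active = relative activity ratio in the reporter plus Dax-1 wells above 5 or under 0.1 at any tested dose; inactive = ratio stays between 0.1 and 5 at every dose.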

Chain of DAX1 (P51843 whole entry, looked up, the tested form may be a part): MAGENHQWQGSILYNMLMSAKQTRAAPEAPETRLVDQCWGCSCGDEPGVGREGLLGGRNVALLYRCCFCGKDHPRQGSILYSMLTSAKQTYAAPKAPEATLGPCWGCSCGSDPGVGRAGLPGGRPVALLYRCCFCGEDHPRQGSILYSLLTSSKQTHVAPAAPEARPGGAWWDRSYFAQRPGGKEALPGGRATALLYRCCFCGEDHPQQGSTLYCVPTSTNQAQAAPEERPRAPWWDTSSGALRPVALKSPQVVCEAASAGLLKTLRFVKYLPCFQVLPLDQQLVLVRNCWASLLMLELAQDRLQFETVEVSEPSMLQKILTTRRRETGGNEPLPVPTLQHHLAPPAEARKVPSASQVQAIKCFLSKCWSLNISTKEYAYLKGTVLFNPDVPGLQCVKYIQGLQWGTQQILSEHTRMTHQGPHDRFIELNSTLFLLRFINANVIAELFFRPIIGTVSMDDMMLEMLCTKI

With `Cn1c(=O)n(C)c2cc(C(=O)Nc3ccc4c(c3)OCCO4)ccc21`, the result was inactive.
Regarding `Cn1c(=O)n(C)c2cc(C(=O)Nc3ccc4c(c3)OCO4)ccc21`, the outcome was inactive.

Values taken from PubChem BioAssay AID624301 (The Scripps Research Institute Molecular Screening Center, 2012).
